HSF-1 act: HSF-1 activators, primary screen, NIH3T3-HGL cells, MG132 stress, luminescence, single point; NIH3T3-HGL HSF-1 luciferase reporter, 8 h; 100% = twice DMSO control signal; activation, % at 9 µM; hit rate 1.7% among 300,000;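 active = mean replicate activation of at least 50% with a set share of replicates each reaching 50%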;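 note: 0% = median of the neutral control wells and 100% = twice that signal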
HSF1 inh: HSF1 inhibitors in luciferase reporter cells, primary screen, cell-based, NIH3T3, luminescence; NIH3T3-HGL HSE-luciferase, MG132-induced, luminescence 8 h; stronger effect = lower value; activity change, negative = inhibition, % at 7.5 µM (by protocol); AID 2098, 2009; hit rate 0.77% among 300,000;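 active = more than half of replicate wells show activity change below -50%, luminescence cut by over half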;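 note: luciferase reports HSF-1 transcriptional activity via heat shock element; 0% = median of DMSO wells and -100% = zero luminescence signal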
LGR2 antag: inhibitors of bursicon-induced LGR2 CRE-luciferase signal, primary screen, cell-based, HEK293, CRE-luciferase reporter, bursicon stimulation; Drosophila bursicon receptor LGR2 (rickets); bursicon-stimulated, 4 h; inhibition, % at 9.99 µM; hit rate 0.35% among 380,000;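 active = drop in luminescence signal, shown as inhibition above about 50% in the replicate tests, limit read from the data, passing the limit was not always enough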;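 note: agonist challenge used bursicon conditioned medium at about half maximal strength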
TWEAK Fn14 block: inhibitors of TWEAK-Fn14 signaling, primary screen, luciferase reporter cells, uHTS; inhibition, % at 10 µM; hit rate 2% among 360,000; TWEAK-stimulated Fn14 reporter cells, luciferase luminescence, 8 h; in the data active = inhibition above about 50%
TROY NFkB inh: inhibitors of TROY-driven NF-kB signaling, primary screen, Q293 LMP1-TROYcd cells, NF-kB luciferase, uHTS; Q293 LMP1-TROYcd NF-kB luciferase reporter, 4 h; inhibition, % at 10 µM; hit rate 0.98% among 360,000;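 active = compounds whose plate-normalised and pattern-corrected inhibition of the luciferase reporter signal at the single screening dose is 50% or more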
LMP1 NFkB inh: EBV LMP1-driven NF-kappaB luciferase reporter inhibitors, primary screen, cell-based, luminescence, single point; LMP1-induced NF-kappaB luciferase reporter cells; inhibition, % at 12.5 µM; hit rate 0.69% among 350,000; in the data active = inhibition above about 41%;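 note: 0% = neutral control wells and 100% = reference inhibitor control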
* hit, by the source's call; nt = no result shown. This is a sample that favours compounds with a hit; in the whole collection about 3.6% have one here.

SMILES	HSF-1 act	HSF1 inh	LGR2 antag	TWEAK Fn14 block	TROY NFkB inh	LMP1 NFkB inh
CCCC(=O)N1CC2(CCN(Cc3cccnc3)CC2)c2c([nH]c3cc(OC)ccc23)[C@@H]1CO	nt	nt	9	nt	nt	nt
Cc1cccc(S(=O)(=O)N[C@H]2CC[C@@H](CCn3cc(-c4ccccn4)nn3)O[C@@H]2CO)c1	nt	nt	1	nt	nt	nt
CCCOc1cc(N)ccc1C(=O)OCCN(CC)CC	nt	nt	7	12	3	-3
C/C(=C\C(=O)c1ccc(C)cc1)NCc1ccc(F)cc1	6	6	nt	-2	0	4
Oc1c(N=NC(=S)Nc2ccccc2F)c2ccccc2n1Cc1cccc(Cl)c1	-8	-10	9	5	9	44*
C[C@H](CO)N1C[C@H](C)[C@@H](CN(C)Cc2cncnc2)Oc2ncc(-c3cccc(C#N)c3)cc2C1=O	nt	nt	22	nt	nt	nt
CCCCCCCCCCOC(=O)Cn1c(COc2ccccc2OC)[n+](C)c2ccccc21	19	6	54*	67*	61*	33
COc1ccc2cc3c(N)nn(C(=O)c4ccc(F)cc4)c3nc2c1	-34	-23	11	55*	38	38
O=C(C[C@@H]1CC[C@H]2[C@@H](COC[C@@H](O)CN2S(=O)(=O)c2ccc(Cl)cc2)O1)N[C@H]1CCN(Cc2ccccc2)C1	nt	nt	9	nt	nt	nt
OC[C@H]1[C@@H](c2ccc(/C=C/c3ccccc3)cc2)[C@@H]2CN(Cc3cccnc3)CCCCN12	nt	nt	16	nt	nt	nt
COC(=O)C1C(=O)C=C(Nc2ccc(F)cc2)CC1c1ccc(OC)cc1 (stereo unspecified)	19	7	-32	-13	-45	-10
C[C@@H]1CN([C@H](C)CO)C(=O)c2cc(NC(=O)Nc3cccc4ccccc34)ccc2O[C@H]1CN(C)Cc1ccc(Cl)c(Cl)c1	nt	nt	-15	nt	nt	nt
CCOC(=O)c1ccc(NC(=O)CN2CCN(C(=O)C3CCCO3)CC2)cc1 (stereo unspecified)	-26	-12	11	-6	4	-9
COC(=O)c1ccc(-c2nc3cc(Cl)c(N)cc3s2)cc1	-65	-57*	nt	87*	71*	9
COc1cccc(S(=O)(=O)N[C@H]2CC[C@@H](CCNC(=O)Cc3ccncc3)O[C@H]2CO)c1	nt	nt	8	nt	nt	nt
COc1cccc(CC(=O)OCC(=O)NCCc2ccc(F)cc2)c1	nt	nt	-8	54*	-8	2
Clc1ccc(OCc2nn3c(-c4ccco4)nnc3s2)c(Cl)c1	-2	3	nt	47	69*	2
COCCNC(=O)CSc1c2c(nc3ccc(Cl)cc13)CCCC2	107*	51	0	12	-4	-8
O=[N+]([O-])c1cccnc1N/N=C/c1ccccc1O	-43	-34	-80	20	18	12
CCOC(=O)C1=C(C)NC(=O)CC1c1cc(OC)c(OC)cc1Br (stereo unspecified)	25	18	-19	0	-8	-1
O=C(Nc1ccc([N+](=O)[O-])cc1)C1CC1(c1ccccc1)c1ccccc1 (stereo unspecified)	5	1	23	32	70*	3
O=C(Nc1ccc2c(c1)OCO2)c1cc(Cl)ccn1	nt	nt	-54	-4	-39	-33
Cc1c(Br)c(=O)oc2c(C)c(O)ccc12	13	-5	5	46	54*	3
COc1ccc(NC(=O)N(C)C[C@@H]2Oc3ccc(NC(=O)Nc4ccc(F)cc4)cc3C(=O)N([C@@H](C)CO)C[C@@H]2C)cc1	nt	nt	-1	nt	nt	nt
CCCNC(=O)Nc1ccc2c(c1)C(=O)N(C)C[C@H](OC)[C@@H](C)CN(S(C)(=O)=O)[C@@H](C)CO2	nt	nt	-5	nt	nt	nt
SMILES	HSF-1 act	HSF1 inh	LGR2 antag	TWEAK Fn14 block	TROY NFkB inh	LMP1 NFkB inh
CO[C@H]1CN(C)C(=O)c2cc(NS(=O)(=O)c3ccc(C)cc3)ccc2OC[C@H](C)N(C(=O)NC(C)C)C[C@@H]1C	nt	nt	30	nt	nt	nt
Cc1cc(C)n(-c2cc(=O)n(C)c(=O)n2C)n1	67*	17	nt	-10	8	5
CCOC(=O)c1cc(C)n(-c2ccccc2)c1C	12	11	-37	-18	-39	-11
CCCNC(=O)N1[C@H](C#N)[C@H](c2ccc(C#Cc3ccc(F)cc3)cc2)[C@H]1CO	nt	nt	53*	nt	nt	nt
COc1ccc(OC)c(NC(=O)Nc2ccc(O)c3ccccc23)c1	-3	-7	nt	90*	45	1
COc1cc2c(CCNC(C)=O)c[nH]c2cc1Cl	nt	nt	nt	-1	8	74*
Cc1[nH]c2ccccc2c1C(=O)/C=C/c1ccccc1Cl	113*	84	nt	26	-31	-32
Cc1cccc(OCC(=O)Nc2ccc3c(c2)nc(CCN2CCCCC2)n3C)c1	84*	84	2	1	-29	27
Cc1ccccc1-c1ccc2c(c1)O[C@@H](CN(C)Cc1ccncc1)[C@H](C)CN([C@H](C)CO)S2(=O)=O	nt	nt	0	nt	nt	nt
Cc1ccc(NC(=O)c2sc(N)nc2-c2ccc([N+](=O)[O-])cc2)cc1C	42	23	-19	-13	-6	-4
c1ccn2cc(-c3ccc4c(c3)OCCO4)nc2c1	-17	-12	91*	78*	21	57*
COc1ccccc1N1CCN(C(=S)Nc2ccc3nc(N4CCOCC4)cc(C)c3c2)CC1	-2	-2	26	52*	37	19
COc1ccc(-c2cnc3c(c2)C(=O)N([C@H](C)CO)C[C@@H](C)[C@@H](CN(C)C(=O)C2CCC2)O3)cc1	nt	nt	9	nt	nt	nt
COc1cc(C(=O)OCn2nnc3ccccc3c2=O)cc(OC)c1OC	-4	-1	nt	-28	8	4
CCOc1cc(CNCC2CCCN2CC)cc(Cl)c1OC (stereo unspecified)	-81	-74*	-20	3	-2	2
Cc1noc(/C=C/c2ccco2)c1S(=O)(=O)N1CCC(C(=O)NCc2ccco2)CC1	-78	-72*	nt	-6	-6	0
COc1cccc(C(c2c(NC(=O)c3ccco3)sc(C)c2C)N2CCOCC2)c1 (stereo unspecified)	nt	nt	24	82*	36	4
Cc1csc(SCc2nnc(-c3ccccc3Br)o2)n1	33	23	-43	12	-56	-45
Cc1ccc(-c2nc3ccccn3c2C=O)cc1	-15	-1	-62	-17	-43	-25
COC(=O)C[C@H]1C[C@@H]2c3cc(N(C)C)ccc3O[C@@H]2[C@@H](CO)O1	nt	nt	-5	nt	nt	nt
